The source of these data is PMC7862700, “An all-to-all approach to the identification of sequence-specific readers for epigenetic DNA modifications on cytosine”.

What all share (test): DAPPL (digital affinity profiling via proximity ligation, sequencing); 10 mM Tris-HCl pH 7.5, 50 mM NaCl, 1 mM DTT, 4% glycerol, room temperature, 30 min; GST-TFs on glutathione beads, 16-mer random dsDNA library, 0.1% formaldehyde crosslink after washing; high values mean tight binding
One assay addresses T1, FLI1 (Homo sapiens, UniProt Q01543 1-452).
T1 sequence: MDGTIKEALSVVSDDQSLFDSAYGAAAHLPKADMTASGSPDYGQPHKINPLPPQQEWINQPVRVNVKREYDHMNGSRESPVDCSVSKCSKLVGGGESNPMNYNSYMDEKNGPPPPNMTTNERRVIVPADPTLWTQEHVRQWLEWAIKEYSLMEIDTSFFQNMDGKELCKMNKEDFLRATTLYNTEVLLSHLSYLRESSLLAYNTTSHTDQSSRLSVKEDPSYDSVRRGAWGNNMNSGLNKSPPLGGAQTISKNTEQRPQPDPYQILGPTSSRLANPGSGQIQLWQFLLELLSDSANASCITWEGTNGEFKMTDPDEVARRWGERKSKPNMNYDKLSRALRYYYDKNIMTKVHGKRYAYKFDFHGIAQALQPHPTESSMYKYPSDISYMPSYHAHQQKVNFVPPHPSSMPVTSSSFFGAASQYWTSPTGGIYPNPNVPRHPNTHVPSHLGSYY
The conditions noted are these: protein: recombinant; tags: N-terminal GST; dsDNA, one strand shown. Summed up:
(§1)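 Sequencing on an Illumina NextSeq500 followed washing, crosslinking with 0.1% formaldehyde, proximity ligation (BsaI/T4 ligase, 1 h, 37 °C) and PCR amplification of pools that had been incubated for 30 min at room temperature with 200 nmole of a random double-stranded 16-mer DNA library in Tris/NaCl/DTT/glycerol buffer. Each pool held DNA-barcoded human transcription factors, expressed in yeast as GST fusions and captured on glutathione beads, plus a tag-only sample. Binding signal is a hexamer's read frequency for a factor divided by its frequency in the tag-only sample.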

The next assay deals with T2, ELK1 (Homo sapiens, UniProt P19419 1-428).
T2 sequence: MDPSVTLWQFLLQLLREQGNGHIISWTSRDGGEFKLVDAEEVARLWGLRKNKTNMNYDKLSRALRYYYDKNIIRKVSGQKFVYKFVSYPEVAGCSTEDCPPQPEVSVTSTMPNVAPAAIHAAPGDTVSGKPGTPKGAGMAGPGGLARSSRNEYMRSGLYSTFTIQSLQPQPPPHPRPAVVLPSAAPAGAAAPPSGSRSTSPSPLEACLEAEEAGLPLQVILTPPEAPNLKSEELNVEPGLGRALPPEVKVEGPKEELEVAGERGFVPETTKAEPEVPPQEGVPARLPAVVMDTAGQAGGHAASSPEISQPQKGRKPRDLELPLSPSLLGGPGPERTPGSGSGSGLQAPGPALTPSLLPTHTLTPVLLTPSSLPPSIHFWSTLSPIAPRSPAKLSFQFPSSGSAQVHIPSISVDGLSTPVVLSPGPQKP
The conditions noted are these: protein: recombinant; tags: N-terminal GST; dsDNA, one strand shown. Summed up: as §1

The target of the next assay is T3, GABPA (Homo sapiens, UniProt Q06546 1-454).
T3 sequence: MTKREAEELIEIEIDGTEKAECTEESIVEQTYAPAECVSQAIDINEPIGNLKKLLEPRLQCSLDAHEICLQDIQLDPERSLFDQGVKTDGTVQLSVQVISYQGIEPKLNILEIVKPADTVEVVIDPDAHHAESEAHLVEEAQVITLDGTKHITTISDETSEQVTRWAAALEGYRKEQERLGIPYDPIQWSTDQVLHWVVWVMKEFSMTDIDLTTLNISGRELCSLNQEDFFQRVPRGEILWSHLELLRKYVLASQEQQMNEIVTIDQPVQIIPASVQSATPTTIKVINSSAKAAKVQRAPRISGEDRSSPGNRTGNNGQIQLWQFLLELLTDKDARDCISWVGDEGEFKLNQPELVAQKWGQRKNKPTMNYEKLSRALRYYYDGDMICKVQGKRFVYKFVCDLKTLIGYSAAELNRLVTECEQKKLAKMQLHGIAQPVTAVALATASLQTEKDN
To be noted: protein: recombinant; tags: N-terminal GST; dsDNA, one strand shown. Summed up:
as §1

In the next assay the target is T4, ERG (Homo sapiens, UniProt P11308 1-479).
T4 sequence: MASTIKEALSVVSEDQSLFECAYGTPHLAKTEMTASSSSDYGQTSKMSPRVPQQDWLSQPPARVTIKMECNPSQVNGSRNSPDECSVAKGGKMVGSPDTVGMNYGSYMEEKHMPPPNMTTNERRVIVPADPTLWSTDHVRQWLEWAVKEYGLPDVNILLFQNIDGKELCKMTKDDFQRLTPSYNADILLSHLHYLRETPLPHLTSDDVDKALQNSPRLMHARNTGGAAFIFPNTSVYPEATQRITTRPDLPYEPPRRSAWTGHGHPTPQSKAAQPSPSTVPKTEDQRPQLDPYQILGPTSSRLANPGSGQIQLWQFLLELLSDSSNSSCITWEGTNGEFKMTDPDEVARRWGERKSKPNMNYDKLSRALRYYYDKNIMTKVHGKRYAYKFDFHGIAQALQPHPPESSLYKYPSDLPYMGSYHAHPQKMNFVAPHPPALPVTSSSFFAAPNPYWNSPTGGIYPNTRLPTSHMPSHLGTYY
The conditions noted are these: protein: recombinant; tags: N-terminal GST; dsDNA, one strand shown. Summed up:
as §1

The target of another assay is ELF1 (Homo sapiens, UniProt P32519 1-619). The conditions noted are these: protein: recombinant; tags: N-terminal GST; dsDNA, one strand shown. Summed up: as §1
ELF1, sequence (P32519 whole entry): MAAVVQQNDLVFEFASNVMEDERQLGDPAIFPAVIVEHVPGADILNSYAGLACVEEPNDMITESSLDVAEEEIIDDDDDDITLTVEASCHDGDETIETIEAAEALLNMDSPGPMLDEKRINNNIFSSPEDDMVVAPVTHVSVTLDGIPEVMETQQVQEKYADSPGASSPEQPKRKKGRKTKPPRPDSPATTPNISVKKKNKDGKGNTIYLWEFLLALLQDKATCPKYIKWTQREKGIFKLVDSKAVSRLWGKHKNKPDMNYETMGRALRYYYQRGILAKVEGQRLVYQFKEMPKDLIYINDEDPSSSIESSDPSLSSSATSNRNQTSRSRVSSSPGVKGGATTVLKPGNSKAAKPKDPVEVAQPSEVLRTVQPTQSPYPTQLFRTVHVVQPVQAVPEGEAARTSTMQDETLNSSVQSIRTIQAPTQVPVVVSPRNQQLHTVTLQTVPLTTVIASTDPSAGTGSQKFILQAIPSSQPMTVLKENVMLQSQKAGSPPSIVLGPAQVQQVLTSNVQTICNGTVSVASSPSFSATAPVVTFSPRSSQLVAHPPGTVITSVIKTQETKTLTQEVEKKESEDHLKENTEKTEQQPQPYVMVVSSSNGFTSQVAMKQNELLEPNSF
The next assay addresses T5, EHF (Homo sapiens, UniProt Q9NZC4 1-300).
T5 sequence: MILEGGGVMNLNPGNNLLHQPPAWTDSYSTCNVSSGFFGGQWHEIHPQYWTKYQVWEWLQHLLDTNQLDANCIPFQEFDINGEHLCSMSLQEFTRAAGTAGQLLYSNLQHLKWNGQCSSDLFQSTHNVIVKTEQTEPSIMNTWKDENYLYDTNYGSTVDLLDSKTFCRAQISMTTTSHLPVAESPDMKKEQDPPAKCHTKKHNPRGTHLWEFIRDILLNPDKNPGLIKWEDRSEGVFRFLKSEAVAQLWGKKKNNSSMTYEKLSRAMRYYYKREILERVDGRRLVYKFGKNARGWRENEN
To be noted: protein: recombinant; tags: N-terminal GST; dsDNA, one strand shown. The method in brief:
as §1

A further assay has as its target SPI1 (Homo sapiens, UniProt P17947 1-270). To be noted: protein: recombinant; tags: N-terminal GST; dsDNA, one strand shown. Summed up: as §1
Another assay addresses SPIB (Homo sapiens, UniProt Q01892 1-262). To be noted: protein: recombinant; tags: N-terminal GST; dsDNA, one strand shown. The method in brief:
as §1

Another assay deals with T6, ELK3 (Homo sapiens, UniProt P41970 1-407).
T6 sequence: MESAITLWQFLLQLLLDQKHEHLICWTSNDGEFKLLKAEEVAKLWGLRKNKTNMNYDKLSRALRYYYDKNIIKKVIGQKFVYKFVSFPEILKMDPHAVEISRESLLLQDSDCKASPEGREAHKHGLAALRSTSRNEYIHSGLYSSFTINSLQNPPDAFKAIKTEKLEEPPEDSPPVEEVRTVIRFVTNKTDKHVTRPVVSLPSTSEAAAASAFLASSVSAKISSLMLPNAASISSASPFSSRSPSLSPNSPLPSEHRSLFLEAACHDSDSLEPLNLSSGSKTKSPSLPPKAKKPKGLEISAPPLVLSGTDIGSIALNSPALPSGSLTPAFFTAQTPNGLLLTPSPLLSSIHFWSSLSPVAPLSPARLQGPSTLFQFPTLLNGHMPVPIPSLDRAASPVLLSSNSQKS
The conditions noted are these: protein: recombinant; tags: N-terminal GST; dsDNA, one strand shown. Summed up:
as §1

The target of the next assay is T7, FEV (Homo sapiens, UniProt Q99581 1-238).
T7 sequence: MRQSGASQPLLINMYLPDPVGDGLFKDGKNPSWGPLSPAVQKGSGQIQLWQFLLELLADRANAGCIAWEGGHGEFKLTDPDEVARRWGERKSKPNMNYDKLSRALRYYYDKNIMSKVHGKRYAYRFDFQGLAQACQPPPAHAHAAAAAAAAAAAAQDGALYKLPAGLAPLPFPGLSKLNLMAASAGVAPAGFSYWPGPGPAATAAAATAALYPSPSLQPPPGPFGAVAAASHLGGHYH
The conditions noted are these: protein: recombinant; tags: N-terminal GST; dsDNA, one strand shown. The method in brief:
as §1

In another assay the target is ETV5 (Homo sapiens, UniProt P41161 1-510). To be noted: protein: recombinant; tags: N-terminal GST; dsDNA, one strand shown. Summed up: as §1
ETV5, sequence (P41161 whole entry): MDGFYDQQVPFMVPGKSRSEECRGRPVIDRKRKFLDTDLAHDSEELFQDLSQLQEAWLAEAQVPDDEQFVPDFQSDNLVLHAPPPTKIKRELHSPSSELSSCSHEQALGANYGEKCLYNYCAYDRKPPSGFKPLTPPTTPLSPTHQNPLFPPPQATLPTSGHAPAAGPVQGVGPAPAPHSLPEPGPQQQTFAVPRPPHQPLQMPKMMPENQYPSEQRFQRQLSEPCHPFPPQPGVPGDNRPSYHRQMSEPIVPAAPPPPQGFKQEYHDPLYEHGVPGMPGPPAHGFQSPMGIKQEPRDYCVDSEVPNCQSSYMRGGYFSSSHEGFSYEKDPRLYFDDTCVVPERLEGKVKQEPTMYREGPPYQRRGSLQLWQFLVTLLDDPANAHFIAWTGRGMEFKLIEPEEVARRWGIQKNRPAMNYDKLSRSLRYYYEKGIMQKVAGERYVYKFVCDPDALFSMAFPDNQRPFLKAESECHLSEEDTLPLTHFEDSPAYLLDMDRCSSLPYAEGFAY
A further assay has as its target HSF1 (Homo sapiens, UniProt Q00613 1-529). The conditions noted are these: protein: recombinant; tags: N-terminal GST; chain copies: 3; dsDNA, one strand shown. The method in brief: as §1
The target of a further assay is T8, SPIC (Homo sapiens, UniProt Q8N5J4 1-248).
T8 sequence: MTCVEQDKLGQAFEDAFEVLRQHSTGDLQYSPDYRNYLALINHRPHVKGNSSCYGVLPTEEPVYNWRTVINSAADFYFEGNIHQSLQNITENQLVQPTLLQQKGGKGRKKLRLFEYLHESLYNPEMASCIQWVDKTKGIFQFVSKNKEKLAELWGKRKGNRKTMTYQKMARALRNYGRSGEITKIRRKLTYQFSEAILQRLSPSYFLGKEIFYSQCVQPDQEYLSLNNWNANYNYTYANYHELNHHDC
To be noted: protein: recombinant; tags: N-terminal GST; dsDNA, one strand shown. The method in brief:
as §1

Another assay deals with ELF4 (Homo sapiens, UniProt Q99607 1-663). To be noted: protein: recombinant; tags: N-terminal GST; dsDNA, one strand shown. The method in brief:
as §1

The next assay deals with T9, ELK4 (Homo sapiens, UniProt P28324-2 1-405).
T9 sequence: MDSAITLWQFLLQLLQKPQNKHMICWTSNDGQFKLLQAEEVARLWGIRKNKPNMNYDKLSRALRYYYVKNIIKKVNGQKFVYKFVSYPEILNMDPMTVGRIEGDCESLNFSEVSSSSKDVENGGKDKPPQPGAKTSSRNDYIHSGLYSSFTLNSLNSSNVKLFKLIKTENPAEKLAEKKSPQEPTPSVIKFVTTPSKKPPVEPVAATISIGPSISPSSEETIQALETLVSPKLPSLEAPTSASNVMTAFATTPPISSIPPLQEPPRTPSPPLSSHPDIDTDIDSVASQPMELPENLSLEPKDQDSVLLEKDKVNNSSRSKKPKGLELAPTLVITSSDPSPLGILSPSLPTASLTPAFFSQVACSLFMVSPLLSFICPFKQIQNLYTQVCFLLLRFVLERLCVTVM
To be noted: protein: recombinant; tags: N-terminal GST; dsDNA, one strand shown. The method in brief:
as §1

Another assay deals with T10, ETV2 (Homo sapiens, UniProt O00321 1-342).
T10 sequence: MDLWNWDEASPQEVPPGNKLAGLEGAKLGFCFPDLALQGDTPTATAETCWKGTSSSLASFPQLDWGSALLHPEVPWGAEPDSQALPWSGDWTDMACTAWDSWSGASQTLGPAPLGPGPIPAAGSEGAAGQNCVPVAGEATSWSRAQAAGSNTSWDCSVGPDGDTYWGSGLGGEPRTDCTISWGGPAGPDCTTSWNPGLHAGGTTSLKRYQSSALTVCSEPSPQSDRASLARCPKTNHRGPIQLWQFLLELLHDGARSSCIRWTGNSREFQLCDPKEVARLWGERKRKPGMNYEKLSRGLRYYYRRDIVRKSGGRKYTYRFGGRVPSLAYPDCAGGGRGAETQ
To be noted: protein: recombinant; tags: N-terminal GST; dsDNA, one strand shown. The method in brief:
as §1

Another assay has as its target T11, ELF3 (Homo sapiens, UniProt P78545 1-371).
T11 sequence: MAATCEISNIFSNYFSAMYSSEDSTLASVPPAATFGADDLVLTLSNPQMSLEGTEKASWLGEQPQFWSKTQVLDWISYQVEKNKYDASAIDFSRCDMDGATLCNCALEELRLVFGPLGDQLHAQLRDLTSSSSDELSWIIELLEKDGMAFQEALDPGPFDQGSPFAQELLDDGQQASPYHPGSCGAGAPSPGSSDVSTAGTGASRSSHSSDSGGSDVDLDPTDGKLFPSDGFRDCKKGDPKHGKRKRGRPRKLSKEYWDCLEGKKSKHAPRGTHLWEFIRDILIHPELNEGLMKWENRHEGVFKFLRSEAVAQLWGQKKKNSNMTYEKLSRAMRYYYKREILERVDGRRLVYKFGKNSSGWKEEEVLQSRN
The conditions noted are these: protein: recombinant; tags: N-terminal GST; dsDNA, one strand shown. The method in brief:
as §1

The target of the next assay is ETV1 (Homo sapiens, UniProt P50549 1-477). The conditions noted are these: protein: recombinant; tags: N-terminal GST; dsDNA, one strand shown. Summed up:
as §1

SPIB, sequence (Q01892 whole entry): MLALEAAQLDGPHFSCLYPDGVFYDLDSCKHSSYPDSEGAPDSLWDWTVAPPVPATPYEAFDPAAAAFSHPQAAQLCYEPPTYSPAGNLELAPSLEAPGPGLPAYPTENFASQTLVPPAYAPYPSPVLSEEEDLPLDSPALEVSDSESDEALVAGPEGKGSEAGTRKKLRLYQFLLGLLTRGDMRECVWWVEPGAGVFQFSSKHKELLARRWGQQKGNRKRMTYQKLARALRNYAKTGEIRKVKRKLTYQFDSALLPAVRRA
HSF1, sequence (Q00613 whole entry): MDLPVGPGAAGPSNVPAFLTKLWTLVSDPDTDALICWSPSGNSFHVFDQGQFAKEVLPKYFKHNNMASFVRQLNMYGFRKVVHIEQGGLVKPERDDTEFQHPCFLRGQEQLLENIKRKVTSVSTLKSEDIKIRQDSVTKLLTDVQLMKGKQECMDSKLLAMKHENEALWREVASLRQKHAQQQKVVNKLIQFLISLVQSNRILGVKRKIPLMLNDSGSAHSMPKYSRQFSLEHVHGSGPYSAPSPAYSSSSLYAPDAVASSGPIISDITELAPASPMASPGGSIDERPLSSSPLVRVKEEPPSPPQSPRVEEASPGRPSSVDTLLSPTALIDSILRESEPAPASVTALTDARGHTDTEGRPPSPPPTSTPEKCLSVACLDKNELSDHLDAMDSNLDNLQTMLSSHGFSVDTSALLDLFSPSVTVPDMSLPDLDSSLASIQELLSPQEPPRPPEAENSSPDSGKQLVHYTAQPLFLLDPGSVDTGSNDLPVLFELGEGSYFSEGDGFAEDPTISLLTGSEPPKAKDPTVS
ETV1, sequence (P50549 whole entry): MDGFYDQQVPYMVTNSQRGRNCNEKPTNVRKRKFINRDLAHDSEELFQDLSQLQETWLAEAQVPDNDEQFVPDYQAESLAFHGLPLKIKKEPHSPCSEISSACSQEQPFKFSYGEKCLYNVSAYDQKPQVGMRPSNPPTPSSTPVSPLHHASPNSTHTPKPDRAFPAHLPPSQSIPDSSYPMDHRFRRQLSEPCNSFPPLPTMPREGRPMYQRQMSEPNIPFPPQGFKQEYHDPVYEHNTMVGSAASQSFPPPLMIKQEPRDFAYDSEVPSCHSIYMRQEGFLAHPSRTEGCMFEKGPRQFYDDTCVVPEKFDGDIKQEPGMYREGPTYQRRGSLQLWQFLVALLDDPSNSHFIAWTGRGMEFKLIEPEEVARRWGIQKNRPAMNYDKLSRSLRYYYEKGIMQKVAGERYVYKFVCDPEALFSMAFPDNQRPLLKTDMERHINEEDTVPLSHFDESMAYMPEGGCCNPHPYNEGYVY
ELF4, sequence (Q99607 whole entry): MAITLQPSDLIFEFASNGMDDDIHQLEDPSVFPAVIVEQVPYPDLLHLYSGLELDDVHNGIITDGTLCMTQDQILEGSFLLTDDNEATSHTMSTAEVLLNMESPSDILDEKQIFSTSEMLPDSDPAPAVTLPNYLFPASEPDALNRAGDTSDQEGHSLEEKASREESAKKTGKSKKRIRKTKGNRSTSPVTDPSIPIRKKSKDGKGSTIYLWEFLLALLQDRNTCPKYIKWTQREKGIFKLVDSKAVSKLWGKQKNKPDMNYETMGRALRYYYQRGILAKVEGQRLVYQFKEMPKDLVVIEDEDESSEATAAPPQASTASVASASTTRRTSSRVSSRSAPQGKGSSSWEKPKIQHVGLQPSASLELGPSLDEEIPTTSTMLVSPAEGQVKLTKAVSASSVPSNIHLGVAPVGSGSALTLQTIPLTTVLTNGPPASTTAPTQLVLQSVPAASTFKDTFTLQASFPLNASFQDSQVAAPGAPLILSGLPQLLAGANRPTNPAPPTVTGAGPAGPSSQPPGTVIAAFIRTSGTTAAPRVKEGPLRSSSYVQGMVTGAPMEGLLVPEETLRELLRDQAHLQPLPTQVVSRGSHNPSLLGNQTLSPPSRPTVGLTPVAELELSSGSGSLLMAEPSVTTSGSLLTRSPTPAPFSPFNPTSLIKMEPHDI

With AGTTCC, the binding signal is 2.16 fold enrichment (6-mer frequency, TF over GST control) with FLI1; 2.17 fold enrichment (6-mer frequency, TF over GST control) in the assay with ELK1; 1.9 fold enrichment (6-mer frequency, TF over GST control) with GABPA; 2.2 fold enrichment (6-mer frequency, TF over GST control) with ERG; 1.95 fold enrichment (6-mer frequency, TF over GST control) with ELF1; 2.11 fold enrichment (6-mer frequency, TF over GST control) in the assay with EHF. Besides, the binding signal was 2.62 fold enrichment (6-mer frequency, TF over GST control) in the assay with SPI1; 2.36 fold enrichment (6-mer frequency, TF over GST control) with SPIB; 1.99 fold enrichment (6-mer frequency, TF over GST control) with ELK3; 1.96 fold enrichment (6-mer frequency, TF over GST control) in the assay with FEV; 2.29 fold enrichment (6-mer frequency, TF over GST control) with ETV5; 1.34 fold enrichment (6-mer frequency, TF over GST control) with HSF1. Further, the binding signal in the assay with SPIC is 2.42 fold enrichment (6-mer frequency, TF over GST control); with ELF4, 1.97 fold enrichment (6-mer frequency, TF over GST control); in the assay with ELK4 it was 1.98 fold enrichment (6-mer frequency, TF over GST control); with ETV2 it was 1.88 fold enrichment (6-mer frequency, TF over GST control); with ELF3 it was 2.05 fold enrichment (6-mer frequency, TF over GST control); with ETV1, 2.21 fold enrichment (6-mer frequency, TF over GST control).
